Source: the supplement of paper PMC10515830
Counter-ions that a name gives are not always drawn.

Legend:
Details in all cases: 10 µM; exposure time 6 h
[1] = system: Danio rerio larvae (5 dpf); experiment: difference in excitability vs DMSO (percentage points); higher = more excitable than DMSO
Procedure, shortened: (§1)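 Wild-type zebrafish larvae at 5 dpf were kept in 96-well plates and exposed for 6 h to 100 µL egg water holding library compound at a final concentration of 10 µM. From 3 h into exposure, the plates were held at 28.5 ℃ and photographed every 6 s through a 3-h programme of moving lines and 100 ms, 400Hz tones. Each behaviour was scored by Z-LaP Tracker, a DeepLabCut model, and averaged over 48 larvae per compound. Every value gives the compound mean minus the vehicle control mean, in percentage points.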

[2] = system: Danio rerio larvae (5 dpf); experiment: difference in startle response vs DMSO (percentage points); higher = stronger startle than DMSO
Procedure, shortened: as §1

[3] = system: Danio rerio larvae (5 dpf); experiment: difference in activity during first hour vs DMSO (percentage points); higher = more activity than DMSO
Procedure, shortened: as §1

[4] = system: Danio rerio larvae (5 dpf); experiment: difference in habituation to acoustic stimuli vs DMSO (percentage points); higher = more habituation than DMSO
Procedure, shortened: as §1

[5] = system: Danio rerio larvae (5 dpf); experiment: difference in combined optomotor response to red, green and blue moving lines vs DMSO (percentage points); higher = stronger optomotor response than DMSO
Procedure, shortened: as §1

Structure (SMILES) | difference in excitability [1] | difference in startle response [2] | difference in activity during first hour [3] | difference in habituation to acoustic stimuli [4] | difference [5]
CCOc1cc([C@@H](CS(C)(=O)=O)N2C(=O)c3cccc(NC(C)=O)c3C2=O)ccc1OC [Apremilast] | 0.408 | 3.1 | -6.82 | -0.561 | -3.01
CC1COc2c(N3CCN(C)CC3)c(F)cc3c(=O)c(C(=O)O)cn1c23 (stereo not given) [Ofloxacin] | 5.76 | 3.75 | 9.1 | -0.318 | 1.41
CN(N=O)C(=O)N[C@@H](C=O)[C@@H](O)[C@H](O)[C@H](O)CO [Streptozotocin] | -0.24 | -1.97 | -9.76 | -6.76 | -1.53
CC[C@H](Nc1ncnc2[nH]cnc12)c1nc2cccc(F)c2c(=O)n1-c1ccccc1 | 5.3 | 1.19 | -0.052 | -0.933 | 2.36
O=C(O)C[C@H](O)C[C@H](O)/C=C/c1c(C2CC2)nc2ccccc2c1-c1ccc(F)cc1 [Pitavastatin (calcium salt)] | 10.2 | -3.29 | 4.76 | -3.94 | 13.1
Clc1ccccc1C(c1ccccc1)(c1ccccc1)n1ccnc1 [Clotrimazole] | -0.151 | 4.37 | -19.1 | -10.2 | -12.6
Cn1c(=O)c2[nH]cnc2n(C)c1=O [Oxtriphylline] | -4.32 | 6.97 | -0.101 | 1.02 | -3.12
Cc1ccc(S(=O)(=O)NC(=O)NN2CCCCCC2)cc1 [Tolazamide] | 7.01 | 21.4 | 4.59 | 2.23 | 9.69
O=C(O)c1cn(C2CC2)c2cc(N3CCNCC3)c(F)cc2c1=O [Ciprofloxacin (hydrochloride)] | 5.21 | -3.39 | 16.5 | 2.26 | 2.77
O=c1[nH]c(=O)n([C@H]2C[C@H](O)[C@@H](CO)O2)cc1I [Idoxuridine] | 6.91 | 0.604 | -3.04 | 5.55 | 2.86
CCC(=O)O[C@]1(C(=O)SCF)[C@H](C)C[C@H]2[C@@H]3C[C@H](F)C4=CC(=O)C=C[C@]4(C)[C@@]3(F)[C@@H](O)C[C@@]21C [Fluticasone Propionate] | -4.47 | -3.21 | 11.5 | 1.17 | 14.7
COCCCOc1cc(C[C@@H](C[C@H](N)[C@@H](O)C[C@H](C(=O)NCC(C)(C)C(N)=O)C(C)C)C(C)C)ccc1OC [Aliskiren (hemifumarate)] | 16.6 | -3.2 | 10.2 | 0.61 | 3.27
C[C@H](Nc1ncnc2nc[nH]c12)c1cc2cccc(Cl)c2c(=O)n1-c1ccccc1 | -1.93 | 2.84 | 12.8 | 2.7 | 8.44
CCN(CC)CC#CCOC(=O)C(O)(c1ccccc1)C1CCCCC1 (stereo not given) [Oxybutynin (hydrochloride)] | -4.54 | 8.08 | -11.4 | -8.53 | -10.5
CC(C)NCC(O)COc1ccc(CCOCC2CC2)cc1 (stereo not given) [Betaxolol (hydrochloride)] | 2.57 | 2.31 | 11.4 | -2.52 | 6.22
CNCC[C@@H](Oc1ccccc1C)c1ccccc1 [Atomoxetine (hydrochloride)] | 21.7 | -9.34 | -21.4 | -3.36 | -0.351
COc1cc2c(cc1OC)CC(=O)N(CCCN(C)C[C@H]1Cc3cc(OC)c(OC)cc31)CC2 [Ivabradine (hydrochloride)] | 8.58 | 0.00664 | 14.5 | -0.807 | 9.1
C[C@H](N)[C@H](O)c1cccc(O)c1 [Metaraminol (tartrate)] | 3.23 | 5.35 | -15.4 | -0.886 | -6.91
O=c1ccn([C@@H]2O[C@H](CO)[C@@H](O)[C@H]2O)c(=O)[nH]1 [Uridine] | -2.47 | -2.07 | 11.4 | -2.41 | 1.41
CC(=O)O[C@H]1Cc2ccccc2N(C(N)=O)c2ccccc21 [Eslicarbazepine Acetate] | -1.41 | -0.316 | -0.636 | -4.75 | -2.32
Clc1cccc(Cl)c1NC1=NCCN1 [Clonidine (hydrochloride)] | 9.22 | 3.55 | -11.7 | 0.121 | 6.82
CCCCNC(=O)NS(=O)(=O)c1ccc(C)cc1 [Tolbutamide] | 1.04 | -0.31 | 15.1 | 0.867 | 0.664
Nc1[nH]c(=O)ncc1F [5-Fluorocytosine] | 0.317 | 1.12 | -10.7 | -2.78 | 2.67
C#C[C@]1(O)CC[C@H]2[C@@H]3CCC4=CCCC[C@@H]4[C@H]3C(=C)C[C@@]21CC [Desogestrel] | 16.3 | -10.3 | 30.8 | -6.42 | -15.3

Structure (SMILES) | difference in excitability [1] | difference in startle response [2] | difference in activity during first hour [3] | difference in habituation to acoustic stimuli [4] | difference [5]
CC#CC(=O)N1CCC[C@H]1c1nc(-c2ccc(C(=O)Nc3ccccn3)cc2)c2c(N)nccn12 [Acalabrutinib] | 2.39 | 12.9 | 10.5 | 5 | -2.56
CN(C)CCCC1(c2ccc(F)cc2)OCc2cc(C#N)ccc21 (stereo not given) [Citalopram (hydrobromide)] | 8.67 | -1.92 | -12.8 | -3.86 | -4.06
C=C1/C(=C\C=C2/CCC[C@]3(C)[C@@H]([C@H](C)/C=C/[C@@H](O)C4CC4)CC[C@@H]23)C[C@@H](O)C[C@@H]1O [Calcipotriol (hydrate)] | 15.4 | -5.26 | 0.435 | -0.975 | 5.42
NNC(=O)c1ccncc1 [Isoniazid] | 6.63 | 4.93 | 12.7 | -2.52 | 6.66
CN[C@H]1CC[C@@H](c2ccc(Cl)c(Cl)c2)c2ccccc21 [Sertraline (hydrochloride)] | 8.65 | 9.23 | -22.3 | -4.17 | -15.1
CCN(CCO)CCCC(C)Nc1ccnc2cc(Cl)ccc12 (stereo not given) [Hydroxychloroquine (sulfate)] | 10.2 | 0.589 | -2.91 | 4.81 | -3.68
CC(C)(C(=O)O)c1ccc(C(O)CCCN2CCC(C(O)(c3ccccc3)c3ccccc3)CC2)cc1 (stereo not given) [Fexofenadine (hydrochloride)] | 4.09 | 2.98 | 11.3 | 0.612 | 5.51
CC[C@@H]([C@H](C)O)n1ncn(-c2ccc(N3CCN(c4ccc(OC[C@@H]5CO[C@@](Cn6cncn6)(c6ccc(F)cc6F)C5)cc4)CC3)cc2)c1=O [Posaconazole] | 9.26 | -3.5 | 4.34 | -1.56 | 5.63
CN1C(CCl)Nc2cc(Cl)c(S(N)(=O)=O)cc2S1(=O)=O (stereo not given) [Methyclothiazide] | 5.58 | 4.44 | -0.184 | 2 | -1.76
CC[C@H](C)C[C@H](C)CCCCCCCCC(=O)N[C@H]1C[C@@H](O)[C@@H](NCCN)NC(=O)[C@@H]2[C@@H](O)CCN2C(=O)[C@H]([C@H](O)CCN)NC(=O)[C@H]([C@H](O)[C@@H](O)c2ccc(O)cc2)NC(=O)[C@@H]2C[C@@H](O)CN2C(=O)[C@H]([C@@H](C)O)NC1=O [Caspofungin (acetate)] | 12.4 | -1.41 | -14 | -0.0911 | -8.06
CO[C@H]1C[C@@H]2CC[C@@H](C)[C@@](O)(O2)C(=O)C(=O)N2CCCC[C@H]2C(=O)O[C@H]([C@H](C)C[C@@H]2CC[C@@H](OCCO)[C@H](OC)C2)CC(=O)[C@H](C)/C=C(\C)[C@@H](O)[C@@H](OC)C(=O)[C@H](C)C[C@H](C)/C=C/C=C/C=C/1C [Everolimus] | 1.38 | 1.06 | 1.4 | -3.73 | 5.32
C[C@@H]1C[C@H]2[C@@H]3CCC4=CC(=O)C=C[C@]4(C)[C@@]3(F)[C@@H](O)C[C@]2(C)[C@@]1(O)C(=O)CO [Dexamethasone] | -4.56 | -3.99 | -6.96 | 0.952 | 3.79
CCCCN1CCCCC1C(=O)Nc1c(C)cccc1C (stereo not given) [Bupivacaine] | 0.996 | -2.63 | 13.4 | 2.63 | 6.71
CN1[C@@H]2CC[C@H]1C[C@@H](OC(c1ccccc1)c1ccccc1)C2 [Benztropine (mesylate)] | -5.24 | -9.21 | 27.7 | -9.38 | -1.29
CC(C)OC(=O)OCOP(=O)(CO[C@H](C)Cn1cnc2c(N)ncnc21)OCOC(=O)OC(C)C [Tenofovir Disoproxil (fumarate)] | 9.75 | 2.55 | 6.31 | 0.343 | 8.11
COc1ccc(C(=O)CC(=O)c2ccc(C(C)(C)C)cc2)cc1 [Avobenzone] | 3.84 | -2.54 | -6.34 | 4.35 | -2.39
CCCCCOc1ccc(-c2ccc(-c3ccc(C(=O)N[C@H]4C[C@@H](O)[C@@H](O)NC(=O)[C@@H]5[C@@H](O)[C@@H](C)CN5C(=O)[C@H]([C@@H](C)O)NC(=O)[C@H]([C@H](O)[C@@H](O)c5ccc(O)cc5)NC(=O)[C@@H]5C[C@@H](O)CN5C(=O)[C@H]([C@@H](C)O)NC4=O)cc3)cc2)cc1 [Anidulafungin] | 9.87 | -9.61 | -17.6 | -10.4 | -18.1
Cc1cn(-c2cc(NC(=O)c3ccc(C)c(Nc4nccc(-c5cccnc5)n4)c3)cc(C(F)(F)F)c2)cn1 [Nilotinib] | 28.8 | -3.62 | -6.05 | -1.02 | -2.49
OC[C@H]1O[C@@H](O[C@@H]2[C@@H](CO)OC(O)(CO)[C@H]2O)[C@H](O)[C@@H](O)[C@H]1O (mixture of isomers) [Lactulose] | 2.43 | -1.72 | -2.1 | -4.39 | -4.94
O=C(O)COCCN1CCN([C@H](c2ccccc2)c2ccc(Cl)cc2)CC1 [(R)-Cetirizine (hydrochloride)] | 5.78 | -3.02 | -1.26 | 6.23 | 5.37
N#Cc1ccc(Oc2ccc3c(c2)COB3O)cc1 | -2.19 | -0.784 | -16.9 | -15.1 | -18.2
CCOc1nc2cccc(C(=O)OCc3oc(=O)oc3C)c2n1Cc1ccc(-c2ccccc2-c2noc(=O)[nH]2)cc1 [Azilsartan Medoxomil] | 6.47 | -1.67 | -8.07 | 5.02 | -2.25
C[C@H](Cc1cc2c(c(C(N)=O)c1)N(CCCO)CC2)NCCOc1ccccc1OCC(F)(F)F [Silodosin] | 15.3 | 3.54 | 3.31 | -5.47 | 4.97
